Screens from PubChem BioAssay.
A selection: hits, their analogues and other compounds. The true share with any hit is near 2.7%.
Akt phos inh = HTS Assay for Inhibitors of Akt Phophorylation: Primary Screen | activity change, % for hits at 50 µM | 360,000 tested, 0.32% active | Neuro2A IGF-stimulated pAkt S473 HTRF, 20 min; hits give low values | AID 651550, 2012; in the data active = activity change below about -80%; inconclusive = mostly about -51% to -80%; note: % is set by controls: 0 for no effect and ±100 for the full control effect
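Single-point screen (50 µM final compound) in Neuro2A cells stimulated 20 min with 6 nM IGF at 37 deg C. After lysis, Ser473-phosphorylated Akt read by HTRF (ex 330 nm, em 615/665 nm) as the 665/615 ratio.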
gsp antagonist = qHTS for Antagonists of gsp, the Etiologic Mutation Responsible for Fibrous Dysplasia/McCune-Albright Syndrome: qHTS; gsp-mutant cells, cAMP HTRF, 30 min; Potency, µM (titrated, usually from 76.9 µM), inactives show at the highest dose activity change, negative = inhibition, hits mostly inhibitors; 340,000 tested, 0.4% active; AID 624288, 2012; calls by dose curve; cell line not stated here;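 note: intracellular cAMP measured with PDE inhibitor Ro 20-1724 present during compound exposure; potency is the fitted concentration of half-maximal effect; % is set by controls: 0 for no effect and ±100 for the full control effect; nearly all actives have a fitted effect of over 65% in size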
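Measurement of cellular cAMP by homogeneous time-resolved fluorescence following a 30 min compound exposure at 37C. The PDE inhibitor […] was present throughout; the assay buffer was DPBS with 0.05% BSA and 0.005% Tween 20.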
ClpP mod = qHTS Assay for Activators of ClpP; purified B. subtilis ClpP, FRET peptide cleavage, 20 min; Potency, µM (highest dose often 57.5 µM), for the others: top-dose activity change, negative = active; ATP-dependent Clp protease proteolytic subunit (Bacillus subtilis (strain 168)), P80244; AID 651965, 2013; 340,000 tested, 1.9% active; active = well fitted falling curve with a large enough effect; inconclusive = small, poorly fitted or top-dose-only effect; inactive = no such curve, though single readings can be large or run the other way; note: potency is the fitted concentration of half-maximal effect; the source files actives as falling curves though it sought activators and does not explain the sign; nearly all actives have a fitted effect of over 65% in size
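FRET quenching reversal measured ClpP activation: 10 microg/mL B. subtilis ClpP at pH 8 with the FRET-FV decapeptide, read at 430 nm after 320 nm excitation. The 20-min minus 0-min signal was scaled between DMSO/no-enzyme wells and ADEP (5.8 microM final).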
gsp ag = qHTS for Agonist of gsp, the Etiologic Mutation Responsible for Fibrous Dysplasia/McCune-Albright Syndrome: qHTS | gsp mutant cells, cAMP HTRF, 30 min | Potency, µM (series often up to 76.9 µM), for inactives: at the top dose activation (cAMP increase), most hits filed as activators | 340,000 tested, 0.13% active; active = well fitted activation curve with a large enough effect; inconclusive = small, poorly fitted or top-dose-only effect, or another doubt; inactive = no such curve, though single readings can be large or run the other way; cell line not stated here;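 note: phosphodiesterase inhibitor Ro 20-1724 added with compounds to block cAMP breakdown; potency is the fitted concentration of half-maximal effect; nearly all actives have a fitted effect of over 60% in size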
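Cells in DMEM/10% FBS with G418 were pretreated with compounds in DMSO plus […] (300 uM stock) for 30 min at 37C. cAMP was measured by HTRF (cAMP-d2 plus anti-cAMP antibody-K) after 30 min at room temperature.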
RXFP1 antagonist = qHTS Assay for Antagonists of the Relaxin Receptor RXFP1; HEK293-RXFP1, relaxin-stimulated cAMP HTRF, 30 min; hits give low values; activity change, negative = inhibition, % at 57.5 µM; 350,000 tested, 0.59% active;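 active = activity change of -60% or lower, but not beyond a set lower limit; inconclusive = change between -60% and -40%, or beyond the set limit; inactive = change above -40%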; note: % is set by controls: 0 for no effect and ±100 for the full control effect
Target sequence (Q9HBX9 whole entry, looked up): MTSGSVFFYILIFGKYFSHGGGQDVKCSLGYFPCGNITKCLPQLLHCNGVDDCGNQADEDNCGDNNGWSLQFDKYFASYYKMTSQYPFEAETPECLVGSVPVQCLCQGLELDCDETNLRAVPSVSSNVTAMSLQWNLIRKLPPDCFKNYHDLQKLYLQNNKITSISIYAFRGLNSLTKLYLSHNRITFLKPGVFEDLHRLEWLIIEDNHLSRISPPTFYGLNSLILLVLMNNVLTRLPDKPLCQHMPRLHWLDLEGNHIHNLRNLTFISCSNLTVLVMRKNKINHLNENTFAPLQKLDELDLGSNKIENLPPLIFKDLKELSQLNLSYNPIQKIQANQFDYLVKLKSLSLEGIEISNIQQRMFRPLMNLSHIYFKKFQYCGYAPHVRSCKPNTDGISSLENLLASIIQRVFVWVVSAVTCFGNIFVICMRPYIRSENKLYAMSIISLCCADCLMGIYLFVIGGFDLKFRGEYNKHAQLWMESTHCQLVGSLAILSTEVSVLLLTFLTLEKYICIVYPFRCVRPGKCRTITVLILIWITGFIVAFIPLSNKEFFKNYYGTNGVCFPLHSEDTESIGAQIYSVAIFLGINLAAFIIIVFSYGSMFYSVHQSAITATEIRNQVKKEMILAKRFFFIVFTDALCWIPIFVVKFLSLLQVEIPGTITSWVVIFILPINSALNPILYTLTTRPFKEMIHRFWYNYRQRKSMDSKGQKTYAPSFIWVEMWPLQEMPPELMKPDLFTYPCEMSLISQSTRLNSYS
RXFP1 ag = qHTS Assay for Agonists of the Relaxin Receptor RXFP1; AID 2676, 2010; HEK293T-RXFP1 cAMP TR-FRET, 30 min; response scale: percent of porcine relaxin response, buffer zero; 370,000 tested, 0.3% active; Potency, µM (series often up to 57.5 µM), for the others: at the highest dose activation, usual class: activators; Relaxin receptor 1 (Homo sapiens), Q9HBX9; active = well fitted activation curve with a large enough effect; inconclusive = small, poorly fitted or top-dose-only effect; note: potency is the fitted concentration of half-maximal effect; % is set by controls: 0 for no effect and ±100 for the full control effect; nearly all actives have a fitted effect of over 60% in size
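HEK293 cells stably expressing RXFP1, treated 30 min at 37C with compounds plus PDE4 inhibitor Ro 20174; cAMP measured by HTRF TR-FRET. Normalized to buffer and 29 nM porcine relaxin; EC50 by Hill fit.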
The depositor's hits bear a star; i = inactive; u = inconclusive; x = no result shown; [ ] = remark or other dose.

SMILES	Akt phos inh	gsp antagonist	ClpP mod	gsp ag	RXFP1 antagonist	RXFP1 ag
O=C1OCc2cccc3cccc1c23	x	11.0%	-3.8%	-55.6%	13.2	2.1%
COc1ccc(-n2nnc3c(=O)n(CC(=O)NCC4CCCO4)cnc32)cc1 (stereo not given)	i	35.4%	-5.1%	7.94µM*	3.9	11.2µM*
Cc1ccc(S(=O)(=O)CCC(=O)OCC(=O)NCCc2ccccc2)cc1	i	-8.7%	x	-0.4%[15.4 µM]	-10.5	-0.8%
CCOc1cc(CNc2ccc(N3CCCCC3)cc2)cc(Br)c1OCC(=O)NC(C)(C)C	i	-8.8%	0.9%	-2.1%	-4.5	3.2%
CCN1c2ccccc2-c2nc3ccccc3n2C1c1cccnc1 (stereo not given)	i	-5.1%	31.6µM*	10.4%	22.7	4.4%
Cc1c(C(=O)N(C)C)sc(NC(=O)c2cc([N+](=O)[O-])cc([N+](=O)[O-])c2)c1C#N	i	39.8µM*	4.0%	8.2%	-0.8	-0.5%
Cc1cn2c(=O)c(S(=O)(=O)Nc3ccc(OC(F)(F)F)cc3)c(C)nc2s1	x	x	-1.0%	x	-32.7	-2.1%
CCOc1ccccc1OCC(=O)OCC(=O)c1c(N)n(CC(C)C)c(=O)n(C)c1=O	i	35.5µM*	0.1%	-2.2%	-15.7	2.6%
CCn1c(C)nc2cc(C(=O)NNS(=O)(=O)c3c(C)c(C)cc(C)c3C)ccc21	-120.0%*	0.9%	-1.1%	-7.3%	3.3	0.1%
Cc1cccc(NC(=O)CSc2ncc3c(n2)-c2ccccc2N(Cc2ccc(F)cc2)S3(=O)=O)c1C	x	x	3.6%	x	-2.9	4.9%
Cc1cc(=O)n2nc(N3CCCC3C(=O)Nc3ccc(C(C)C)cc3)sc2n1 (stereo not given)	i	-15.2%	0.0%	u	-4.2	2.7%
CC(C)(C)c1ccc(C(=O)CCCCl)cc1	x	x	x	x	-7.1	x
COc1ccc2nc(N3C(=O)CC(C(C)c4ccccc4)C3=O)sc2c1 (stereo not given)	i	-2.4%	28.2µM*	-0.5%	9.7	1.2%
CCOc1cccc(/C=C2/NC(=O)N(CC(=O)Nc3cccc(C)c3)C2=O)c1O	i	1.5%	x	u	-77.4*	-0.8%
O=C(CSc1nc2ccccc2s1)N1N=C(c2cccs2)CC1c1ccc(F)cc1 (stereo not given)	i	8.5%	28.2µM*	12.3%	-1.0	6.2%
CCCN1CCN(C(=O)c2ccccc2-c2nc3ccccc3s2)CC1	i	11.2µM*	x	-9.3%[15.4 µM]	0.0	1.3%
Cc1cc(C)nc(-n2nc(C)c(Oc3ccccc3O)c2C)n1	i	12.4%	28.2µM*	15.3%	-6.0	2.5%
CCOc1ccccc1NC(=O)C1CCN(S(=O)(=O)c2ccc3[nH]c4c(c3c2)CCCCC4)CC1	x	x	u	x	-16.7	-0.6%
COc1cc(Br)c(CC(=O)NO)cc1OC	x	x	0.6%	x	x	x
Cn1c2c(sc1=O)CCC2	i	8.7%	x	52.4%	-2.2	x
COc1ccc(NC(=O)c2cccc(N3C(=O)C4C5C=CC(C5)C4C3=O)c2)c(OC)c1 (stereo not given)	i	-1.5%	2.0%	-2.2%	7.2	-0.3%
COc1cc(CNc2ccc3[nH]c(=O)[nH]c3c2)cc(Br)c1OCC(=O)NC(C)(C)C	i	0.2%	81.8%	-6.1%	-20.5	1.2%
CCOC(=O)c1c(NC(=O)c2ccoc2C)sc(C)c1C	i	12.7%	8.91µM*	-3.1%	-1.5	0.9%
Cc1cc(/C=C2\SC(=S)NC2=O)c(C)n1-c1ccccc1	i	-8.1%	x	-1.0%[15.4 µM]	u	0.5%
Cc1ccc(NC(=O)c2sc(-n3nc(C)c(Cc4ccc5c(c4)OCO5)c3C)nc2C)cc1Cl	x	x	-6.1%	x	-4.9	13.5%
